Experimental data published in PubChem BioAssay (Tox21).
“And” between values parts separate entries of the source, which are not always exact repeats. Identical values can stand only once. Results filed as inconclusive are left out. Entries that show only a call come without a potency. Some structures have more than one record in an assay (separate samples or runs), and their calls can disagree. The source made the active and inactive calls. Calls follow the shape of the dose curve; as a rule, active = well fitted curve in the direction sought with a large enough effect in the repeat runs; inconclusive = weak or mixed curves; inactive = no such curve, though single readings can be large; an effect the other way counts as inactive or inconclusive.

Key:
[1] = A CellTox Green Cytotoxicity Assay to monitor cytotoxicity in HEK293 cells - 40 hour (AID 1224871); also: nearly all actives have a fitted effect of over 45% in size; also: potency is read from the fitted curve at half-maximal effect
Procedure, shortened: (§1)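 HEK293 cells premixed with CellTox Green dye were seeded at 600 cells/well and left 5 h at 37 C/5% CO2 before pin transfer of 23 nL compound in DMSO. Fluorescence from dye bound to dead-cell DNA was read during 40 h treatment.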

[2] = qHTS RealTime-Glo MT Cell Viability Assay in HEK293 cells - 16 hour (AID 1224872); also: nearly all actives have a fitted effect of over 50% in size; also: potency is read from the fitted curve at half-maximal effect
Procedure, shortened: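 Viability tracked continuously by luminescence as live cells reduce a prosubstrate for NanoLuc; HEK293 cells preincubated 5 h, compound-treated at 37 C, and read at 0, 8, 16, 24, 32 and 40 h.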

[3] = qHTS RealTime-Glo MT Cell Viability Assay in HepG2 cells - 8 hour (AID 1224873); also: nearly all actives have a fitted effect of over 55% in size
Procedure, shortened: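 HepG2 cells (600/well) mixed with RealTime-Glo MT reagent, settled 5 h at 37 C/5% CO2 before compound addition. Nonlytic NanoLuc luminescence from viable-cell prosubstrate reduction read repeatedly during 40 h treatment at 37 C.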

[4] = qHTS RealTime-Glo MT Cell Viability Assay in HEK293 cells - 40 hour (AID 1224874); conditions: RealTime-Glo luminescence; max response: stronger effect = lower value; also: nearly all actives have a fitted effect of over 50% in size; also: potency is read from the fitted curve at half-maximal effect
Procedure, shortened: (§2)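 HEK293 cells mixed with RealTime-Glo reagents (NanoLuc plus cell-permeant prosubstrate) at 600 cells/well, preincubated 5 h at 37 C/5% CO2, then given 23 nL compound in DMSO. Nonlytic luminescence from viable cells was read at 0, 8, 16, 24, 32 and 40 h.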

[5] = A CellTox Green Cytotoxicity Assay to monitor cytotoxicity in HEK293 cells - 24 hour (AID 1224875); also: series mostly up to about 77 µM; nearly all actives have a fitted effect of over 45% in size
Procedure, shortened: as §1

[6] = A CellTox Green Cytotoxicity Assay to monitor cytotoxicity in HepG2 cells - 16 hour (AID 1224876); also: nearly all actives have a fitted effect of over 45% in size; also: potency is read from the fitted curve at half-maximal effect
Procedure, shortened: (§3)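 HepG2 cells were seeded together with the CellTox Green dye at 600 cells/well, left 5 h at 37 C/5% CO2, then given compounds in DMSO. Fluorescence from dye bound to dead-cell DNA was read repeatedly over 40 h of treatment at 37 C.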

[7] = qHTS RealTime-Glo MT Cell Viability Assay in HepG2 cells - 32 hour (AID 1224877); also: nearly all actives have a fitted effect of over 55% in size; also: potency is read from the fitted curve at half-maximal effect
Procedure, shortened: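 Viability was tracked continuously by NanoLuc luminescence from prosubstrate reduced by living HepG2 cells, at successive time points over 40 h of compound exposure. Cells with reagent were preincubated 5 h at 37 °C before compound addition.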

[8] = A CellTox Green Cytotoxicity Assay to monitor cytotoxicity in HepG2 cells - 24 hour (AID 1224878); also: nearly all actives have a fitted effect of over 45% in size; also: potency is read from the fitted curve at half-maximal effect
Procedure, shortened: as §3

[9] = A CellTox Green Cytotoxicity Assay to monitor cytotoxicity in HepG2 cells - 40 hour (AID 1224879); also: nearly all actives have a fitted effect of over 40% in size; also: potency is read from the fitted curve at half-maximal effect
Procedure, shortened: as §3

[10] = qHTS RealTime-Glo MT Cell Viability Assay in HEK293 cells - 0 hour (AID 1224880)
Procedure, shortened: as §2

Nc1cccc(C(F)(F)F)c1
Potency [1]: inactive
Potency [2]: inactive
Potency [3]: inactive
max response [4]: 3.13% (inactive) and 0.276% (inactive)
Potency [5]: inactive
Potency [6]: inactive
Potency [7]: inactive
Potency [8]: inactive
Potency [9]: inactive
Potency [10]: inactive

O=C(Cl)c1ccc(C(=O)Cl)cc1
Potency [1]: inactive
Potency [2]: inactive
Potency [3]: inactive
max response [4]: -18.9% (inactive) and 3.42% (inactive)
Potency [6]: inactive
Potency [7]: inactive
Potency [8]: inactive
Potency [9]: inactive
Potency [10]: inactive

O=C1O[C@H]([C@H](O)CO)C(O)=C1O
Potency [1]: inactive
Potency [2]: inactive
Potency [3]: inactive
max response [4]: 0.913% (inactive) and 0.152% (inactive)
Potency [6]: inactive
Potency [7]: inactive
Potency [8]: inactive
Potency [9]: inactive
Potency [10]: inactive

OCCOCCOCCOCCOCCO
Potency [1]: inactive
Potency [2]: inactive
Potency [3]: inactive
max response [4]: 2.45% (inactive) and 0.674% (inactive)
Potency [5]: inactive
Potency [6]: inactive
Potency [7]: inactive
Potency [8]: inactive
Potency [9]: inactive
Potency [10]: inactive

CCCCCCCCCCCCCC(=O)O
Potency [1]: inactive
Potency [2]: inactive
Potency [3]: inactive
max response [4]: -22.5% (inactive) and -9.69% (inactive)
Potency [6]: inactive
Potency [7]: inactive
Potency [8]: inactive
Potency [9]: inactive
Potency [10]: inactive

Cc1ccc(C)c(S(=O)(=O)O)c1
Potency [1]: inactive
Potency [2]: inactive
Potency [3]: inactive
max response [4]: 6.87% (inactive) and -2.89% (inactive)
Potency [5]: inactive
Potency [6]: inactive
Potency [7]: inactive
Potency [8]: inactive
Potency [9]: inactive
Potency [10]: inactive

O=C1OC(=O)c2c(Cl)c(Cl)c(Cl)c(Cl)c21
Potency [1]: inactive
Potency [2]: inactive
Potency [3]: inactive
max response [4]: 1.44% (inactive)
Potency [6]: inactive
Potency [7]: inactive
Potency [8]: inactive
Potency [9]: inactive
Potency [10]: inactive

CCCCCCCCCCCC(=O)N(C)CC(=O)O
cytotoxicity increase [1]: 3.46% [at 6.97 µM] (inactive)
Potency [2]: inactive
Potency [3]: inactive
max response [4]: 1.1% (inactive) and -15.4% (inactive)
Potency [6]: inactive
Potency [7]: inactive
Potency [8]: inactive
cytotoxicity increase [9]: 1.38% [at 6.97 µM] (inactive)
Potency [10]: inactive

CC(C)=CCC/C(C)=C/C=O
Potency [1]: inactive
Potency [2]: inactive
Potency [3]: inactive
Potency [5]: inactive
Potency [6]: inactive
Potency [7]: inactive
Potency [8]: inactive
Potency [9]: inactive
Potency [10]: inactive

c1cnc2c(c1)ccc1cccnc12
Potency [1]: 49.4 µM (active) and 43.6 µM (active) and inactive
Potency [2]: 11 µM (active)
Potency [3]: inactive
Potency [4]: 3.12 µM (active) and 7.76 µM (active) and 6.92 µM (active)
Potency [6]: inactive
Potency [7]: inactive
Potency [8]: inactive
Potency [9]: 44.1 µM (active) and inactive
Potency [10]: inactive

C=C(C)CC(C)(C)C
Potency [1]: inactive
Potency [2]: inactive
Potency [3]: inactive
max response [4]: 7.8% (inactive) and -7.58% (inactive)
Potency [6]: inactive
Potency [7]: inactive
Potency [8]: inactive
Potency [9]: inactive
Potency [10]: inactive

OB(O)O
Potency [1]: inactive
Potency [2]: inactive
Potency [3]: inactive
max response [4]: 1.85% (inactive) and 3.92% (inactive)
Potency [6]: inactive
Potency [7]: inactive
Potency [8]: inactive
Potency [9]: inactive
Potency [10]: inactive

CC(=O)OC/C=C(\C)CCC=C(C)C
Potency [1]: inactive
Potency [2]: inactive
Potency [3]: inactive
max response [4]: -1.95% (inactive) and 0.392% (inactive)
Potency [6]: inactive
Potency [7]: inactive
Potency [8]: inactive
Potency [9]: inactive
Potency [10]: inactive

O=Cc1ccc(CO)o1
Potency [1]: inactive
Potency [2]: inactive
Potency [3]: inactive
max response [4]: -0.203% (inactive) and -12.4% (inactive)
Potency [5]: inactive
Potency [6]: inactive
Potency [7]: inactive
Potency [8]: inactive
Potency [9]: inactive
Potency [10]: inactive

CCCOC(=O)NCCCN(C)C
Potency [1]: inactive
Potency [2]: inactive
Potency [3]: inactive
Potency [6]: inactive
Potency [7]: inactive
Potency [8]: inactive
Potency [9]: inactive
Potency [10]: inactive

CC(CN1c2ccccc2Sc2ccccc21)N(C)C (stereo unspecified)
Potency [1]: 54.9 µM (active) and inactive
Potency [2]: 39.3 µM (active) and 30.9 µM (active)
Potency [3]: inactive
Potency [6]: inactive and 43.6 µM (active)
Potency [7]: inactive and 49 µM (active)
Potency [8]: 49 µM (active) and 23.9 µM (active)
Potency [9]: 55.5 µM (active) and 49 µM (active) and 23.9 µM (active)
Potency [10]: inactive

OC[C@H]1O[C@@H](Oc2ccc(O)cc2)[C@H](O)[C@@H](O)[C@@H]1O
Potency [1]: inactive
Potency [2]: inactive
Potency [3]: inactive
Potency [6]: inactive
Potency [7]: inactive
Potency [8]: inactive
Potency [9]: inactive
Potency [10]: inactive

CCCCC(=O)O
Potency [1]: inactive
Potency [2]: inactive
Potency [3]: inactive
Potency [5]: inactive
Potency [6]: inactive
Potency [7]: inactive
Potency [8]: inactive
Potency [9]: inactive
Potency [10]: inactive

C[n+]1ccn(CCO)c1
Potency [1]: inactive
Potency [2]: inactive
Potency [3]: inactive
Potency [5]: inactive
Potency [6]: inactive
Potency [7]: inactive
Potency [8]: inactive
Potency [9]: inactive
Potency [10]: inactive

CCN(CC)CCNC(=O)c1ccc(N)cc1
Potency [1]: inactive
Potency [2]: inactive
Potency [3]: inactive
Potency [6]: inactive
Potency [7]: inactive
Potency [8]: inactive
Potency [9]: inactive
Potency [10]: inactive

CCCCCC(C)=O
Potency [1]: inactive
Potency [2]: inactive
Potency [3]: inactive
Potency [6]: inactive
Potency [7]: inactive
Potency [8]: inactive
Potency [9]: inactive
Potency [10]: inactive

OC1CCCCC1
Potency [1]: inactive
Potency [2]: inactive
Potency [3]: inactive
Potency [5]: inactive
Potency [6]: inactive
Potency [7]: inactive
Potency [8]: inactive
Potency [9]: inactive
Potency [10]: inactive

CC(=O)OC[C@H]1O[C@@](COC(C)=O)(O[C@H]2O[C@H](COC(C)=O)[C@@H](OC(C)=O)[C@H](OC(C)=O)[C@H]2OC(C)=O)[C@@H](OC(C)=O)[C@@H]1OC(C)=O
Potency [1]: inactive
Potency [2]: inactive
Potency [3]: inactive
Potency [5]: inactive
Potency [6]: inactive
Potency [7]: inactive
Potency [8]: inactive
Potency [9]: inactive
Potency [10]: inactive
